ABHD5 PLIN5 PPI: inhibitors of human ABHD5-perilipin-5 interaction; Q00G26+Q8WTS1; inhibition, % at 4 µM; AID 602281; Split G. princeps luciferase complementation, luminescence, 4 h; 360,000 compounds, 0.78% hits;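 active = inhibition above the mean inhibition across every tested compound plus 3 SD, cut at about 22% in these data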;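 also: 0% = DMSO only wells and the 100% control is not disclosed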
PRMT1 FP inh: blocks human protein arginine methyltransferase 1; inhibition, % at 2.79 µM; recombinant PRMT1, activity-based probe fluorescence polarization; 370,000 compounds, 1.3% hits; AID 652257; Q99873;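 active = inhibition above about 21% made by adding two undisclosed values, limit read from the data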
Rtt109 Vps75: blocks Candida albicans Rtt109/Vps75 acetyltransferase activity. purified Rtt109/Vps75, ThioGlo CoA-SH fluorescence, 4 h. inhibition, % at 34.9 µM. 330,000 compounds, 0.16% hits. AID 540336;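 active = inhibition of at least 50% in every replicate; inconclusive = best replicate reaches 50% inhibition but some replicates fall short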
Target sequence (Q5AAJ8 whole entry, looked up): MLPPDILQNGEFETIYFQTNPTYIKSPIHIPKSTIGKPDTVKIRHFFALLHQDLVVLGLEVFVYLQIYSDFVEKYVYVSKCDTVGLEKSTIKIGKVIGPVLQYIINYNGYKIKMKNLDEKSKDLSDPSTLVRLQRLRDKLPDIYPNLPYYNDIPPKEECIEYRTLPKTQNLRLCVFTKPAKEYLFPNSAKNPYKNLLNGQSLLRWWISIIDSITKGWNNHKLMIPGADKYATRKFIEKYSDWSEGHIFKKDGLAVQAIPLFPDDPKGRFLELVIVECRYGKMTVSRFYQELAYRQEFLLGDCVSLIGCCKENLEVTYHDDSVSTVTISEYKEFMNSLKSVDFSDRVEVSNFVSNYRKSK
ALR inh: human ALR oxidase inhibition via reduced H2O2. P55789. purified ALR, DTT oxidation, H2O2 HRP-luminol luminescence. inhibition, % (no concentration beside the values). 290,000 compounds, 3.8% hits;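 active = mean replicate inhibition above about 79%, with every replicate also reaching it, limit read from the data; inconclusive = only one of the two criteria met; inactive = mean below limit and not every replicate reaching it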
Target sequence (P55789 whole entry, looked up): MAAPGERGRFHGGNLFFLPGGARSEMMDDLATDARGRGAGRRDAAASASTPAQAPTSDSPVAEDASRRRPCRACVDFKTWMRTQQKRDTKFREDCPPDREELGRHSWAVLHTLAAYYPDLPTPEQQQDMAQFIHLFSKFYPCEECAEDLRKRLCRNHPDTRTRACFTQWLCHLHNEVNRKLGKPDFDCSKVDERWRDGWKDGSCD
LANA-H2A inh: blocks KSHV LANA binding to histone H2A/H2B; cell-free LANA-H2A/H2B peptide, fluorescence polarization; 320,000 compounds, 0.6% hits; inhibition, % (concentration not given with the values); AID 2629; Q9QR71; in the data active = inhibition mostly above about 10%, no sharp cut-off; inactive = mostly below about 6.7%
rCAG RNA binder: binds r(CAG) RNA repeats; r(CAG) RNA repeat, TO-PRO-1 dye displacement fluorescence; 370,000 compounds, 1.3% hits; inhibition, % at 3 µM;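 active = inhibition above the plate cutoff, the mean of all test compounds on that plate plus 3 SD, cut at about 35% in these data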;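 also: 0% = DMSO alone and 100% = 100 µM mitoxantrone as full dye displacement; higher means more dye released from RNA so lower well fluorescence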
ABHD5 PLIN5 conf: ABHD5-PLIN5 interaction inhibition, confirmed; 2,200 compounds, 67% hits; inhibition, % at 4 µM; biochemical ABHD5-PLIN5 interaction, luminescence; shares compounds with ABHD5 PLIN5 PPI; in the data active = inhibition above about 23%;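 also: 0% = DMSO vehicle wells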
HNF4 counter: HNF4 split-luciferase signal hit, counter-screen; AID 651674; inhibition, % at 4 µM; HNF4 dimerization, luminescence, biochemical; 2,200 compounds, 77% hits; shares compounds with ABHD5 PLIN5 PPI;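 active = mean inhibition across replicate wells exceeding the computed hit threshold, cut at about 13% in these data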;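 also: light from luciferase halves that rejoin when HNF4 fusion proteins dimerize; 0% = DMSO only wells and the 100% control is not given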
rCAG binder conf: r(CAG) RNA repeat binding, confirmation; inhibition, % at 3 µM; TO-PRO-1 dye displacement fluorescence; shares compounds with rCAG RNA binder; 4,300 compounds, 70% hits;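 active = inhibition above a per-plate cutoff, the mean inhibition of sample wells plus 3 SD, cut at about 35% in these data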;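 also: loss of TO-PRO-1 fluorescence as compound displaces dye from 1x1 AA loop RNA; 0% = DMSO only wells and 100% = 100 µM mitoxantrone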
DNA CAG counter: DNA CAG dye complex inhibition counter-screen. shares compounds with rCAG RNA binder. d(CAG) DNA oligo TO-PRO-1 dye displacement, fluorescence. inhibition, % at 3 µM. 4,300 compounds, 94% hits. AID 652068;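 active = inhibition above its plate's cutoff, the mean test-well inhibition plus 3 SD, cut at about 4.8% in these data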;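 also: 0% = DNA dye mix with DMSO and 100% = 100 µM mitoxantrone; hits displace the dye from DNA and so lower well fluorescence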
PRMT1 confirm: confirmation of human PRMT1 inhibitors | shares compounds with PRMT1 FP inh | 3,300 compounds, 42% hits | inhibition, % at 2.79 µM | recombinant His-PRMT1, activity-based probe fluorescence polarization;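 active = mean inhibition across replicates above the hit cutoff derived for the earlier primary screen, cut at about 22% in these data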
Active calls of the source: *; ? = inconclusive; . = no result shown; + = active, no number. Shown are actives, neighbours in structure and some others; about 5.9% of the full set was active somewhere.

SMILES	ABHD5 PLIN5 PPI	PRMT1 FP inh	Rtt109 Vps75	ALR inh	LANA-H2A inh	rCAG RNA binder	ABHD5 PLIN5 conf	HNF4 counter	PRMT1 confirm	others
NC(=O)c1ccc(-n2c(CCC(=O)O)ccc2-c2cccs2)cc1	31.2*	45.3*	3.1	84.0*	3.1	2.9	0.5	40.2*	13.6
O=C1OC(NC(=O)c2ccccc2)C(n2cc(CO)nn2)=C1Cl (stereo not drawn)	64.3*	65.4*	193.2*	0.1	-3.8	3.5	90.3*	102.6*	66.5*
COC(=O)c1ccc(NC(=O)c2nc(S(=O)(=O)Cc3cccc(C)c3)ncc2Cl)cc1	44.3*	51.8*	0.6	-1.0	-0.9	7.5	92.0*	95.2*	38.4*
CCOC(=O)c1c(-c2ccco2)csc1NC(=O)COC(=O)c1cnccn1	24.7*	25.3*	-17.0	69.3	-1.0	30.1	17.6	15.5*	6.7
O=C1C=CC(=O)N1CCCCCCCCCCN1C(=O)C=CC1=O	58.0*	81.5*	4.0	.	.	0.3	68.0*	105.7*	97.7*
COc1ccc(C)c2sc(NC(=O)C3=COCCO3)nc12	-4.2	2.8	0.9	14.0	1.3	0.8	.	.	.
O=C(CCS(=O)(=O)c1cc2c(cc1Br)CCN2C(=O)C1CC1)N1CCN(c2ccccn2)CC1	.	-2.0	.	.	.	5.1	.	.	.
COc1cccc(/C=C2/CCC(CN(C)C)C2=O)c1 (stereo not drawn)	58.1*	41.4*	-2.2	.	.	8.1	101.0*	103.5*	70.6*
CCCNC(=O)c1nnsc1S(=O)c1ccc(Cl)cc1 (stereo not drawn)	74.9*	95.2*	?	.	.	1.1	96.3*	107.9*	90.2*
CC(C)(C)NC(=O)C(c1ccccc1F)n1c(=O)c(-c2ccco2)nc2ccccc21 (stereo not drawn)	54.1*	15.4	.	.	.	40.9*	91.0*	36.5*	.	rCAG binder conf=10.7;DNA CAG counter=7.8*
CC(=O)c1ccc(-n2c(CCC(=O)O)ccc2-c2cccs2)cc1	31.8*	62.8*	5.0	42.2	-2.6	5.0	5.3	49.5*	3.1
CC(C)(C)N(Cc1ccccc1)C(=O)CN1C(=O)c2ccccc2C1=O	-11.2	-1.5	-3.5	-3.1	-4.9	-8.1	.	.	.
C[C@H]1[C@@H](N(C)C)CC[C@@]23CCCN2C(=O)CCC[C@@H]13	.	-2.3	.	.	.	.	.	.	.
O=C(C(=O)N1CCN(S(=O)(=O)c2ccc(OC(F)(F)F)cc2)CC1)c1cccc(C(F)(F)F)c1	.	-2.8	.	.	.	2.3	.	.	.
N#CCc1c(C#N)c(N)nc(N2CCN(C=O)CC2)c1C#N	23.2*	35.5*	29.0	41.4	0.9	5.2	1.1	11.4	-3.3
N#C/C(=C\c1ccccc1OCc1ccc(C(=O)O)cc1)C(=O)Nc1ccc(O)cc1	46.3*	0.6	-16.8	?	-0.9	44.0*	57.7*	56.2*	.	rCAG binder conf=33.8;DNA CAG counter=10.0*
Cc1cc(OC[C@@H](O)CN2CCC(C(O)(c3ccccc3)c3ccccc3)CC2)ccc1Br	.	1.1	.	.	.	4.0	.	.	.
CN1C(=O)c2cc(NC(=O)Nc3ccccc3)ccc2OC[C@H]2O[C@@H](CC(=O)NCC(F)(F)F)CC[C@@H]21	.	-0.4	.	.	.	0.9	.	.	.
O=C(CC(Sc1ccc(Br)cc1)C(=O)O)c1ccc(F)cc1 (stereo not drawn)	66.1*	79.7*	4.7	.	-5.0	8.8	41.5*	79.6*	87.5*
Cn1cnc([N+](=O)[O-])c1S(=O)(=O)c1ccc(Cl)cc1	48.9*	44.4*	10.5	.	.	3.2	74.8*	98.2*	17.9
COc1cc(/C=C2\CC/C(=C\c3cc(OC)c(O)c(OC)c3)C2=O)cc(OC)c1O	32.0*	27.4*	9.3	43.5	-1.5	35.6*	39.4*	39.1*	.	rCAG binder conf=40.5*;DNA CAG counter=15.5*
CCCCN1C(=O)C(CC(=O)NCCCCc2ccccc2)CC(C(=O)N2CCCCCC2)=C1C (stereo not drawn)	2.4	1.0	.	.	.	-1.7	.	.	.
COc1cccc(C2c3[nH]c4ccccc4c3C[C@H]3C(=O)N(CCCO)CC(=O)N23)c1OC (stereo partly drawn)	2.6	3.8	4.5	27.4	2.9	-2.8	.	.	.
CSc1nc2c(C)c(C)c(C)c(C)c2[nH]1	-3.0	-2.8	1.6	-9.3	2.3	2.2	.	.	.
O=C(/C=C/c1ccc(NC(=O)c2ccccc2-c2ccccc2C(=O)O)cc1)c1ccccc1	24.1*	3.8	2.0	98.4*	3.7	68.5*	59.6*	33.9*	.	rCAG binder conf=66.1*;DNA CAG counter=24.0*
SMILES	ABHD5 PLIN5 PPI	PRMT1 FP inh	Rtt109 Vps75	ALR inh	LANA-H2A inh	rCAG RNA binder	ABHD5 PLIN5 conf	HNF4 counter	PRMT1 confirm	others
N#Cc1ccc2c(c1)nnn2-c1ccccc1	1.5	-2.6	.	0.7	0.6	0.4	.	.	.
CCCCCNC(=O)C(c1ccccc1F)n1c(=O)c(-c2ccco2)nc2ccccc21 (stereo not drawn)	95.7*	30.9*	.	.	.	39.7*	56.8*	4.1	25.5*
COC(=O)[C@]12CCCCC=C1N(Cc1ccc(OC)cc1)C(=O)[C@@H]2CC(=O)N1CCN(C(=O)C2CC2)CC1	.	-6.6	.	.	.	0.4	.	.	.
CN1CCN(C2=Cc3ccccc3Sc3cc(F)c(F)cc32)CC1	13.3	-1.6	4.8	39.8	-4.4	-2.1	.	.	.
C[C@H](CO)N1C[C@H](C)[C@H](CN(C)Cc2cncnc2)Oc2ncc(C#CC3(O)CCCC3)cc2C1=O	0.8	-1.4	.	.	.	-1.7	.	.	.
CSc1ccc(CN2CCC(C)(Oc3ccc(-n4ccnc4)cc3)C2)cc1 (stereo not drawn)	2.5	-6.7	.	.	.	-0.1	.	.	.
Cc1ccc(-c2csc(NC(=O)Cc3ccc(F)cc3)n2)o1	29.8*	41.2*	1.8	-0.5	-4.6	13.7	59.7*	94.5*	42.8*
Cc1cccc(C(O)c2ncc(-c3ccccc3)[nH]2)c1C (stereo not drawn)	7.9	-1.3	.	.	.	1.4	.	.	.
O=C1NC(=O)C(Nc2cccc3ccccc23)S1 (stereo not drawn)	-11.9	1.3	9.1	47.5	0.6	8.2	.	.	.
Cn1c(=O)c(C(=O)NNC(=O)c2ccccc2Br)c(O)c2ccccc21	2.8	4.2	-2.2	0.9	-2.9	7.5	.	.	.
Cc1[nH]c2ccccc2c1/C=N\NC(=O)c1ccco1	4.9	4.3	5.3	57.8	2.7	-0.1	.	.	.
O=C(N/N=C/C=C/c1ccco1)/C(=C/c1ccccc1)NC(=O)c1ccccc1	33.3*	29.6*	-1.0	-10.2	-2.0	37.5*	52.1*	48.5*	16.5	rCAG binder conf=21.0;DNA CAG counter=13.1*
CCc1ccccc1NC(=O)N1CCCc2ccccc21	4.8	-1.6	-0.5	-11.4	0.5	1.6	.	.	.

Source: PubChem BioAssay
